# Bioassay records: PubChem, National Center for Advancing Translational Sciences (NCATS)
# Compounds with a hit are over-represented: about 12% of the library has one in this group of screens.
# JMJD2A Tudor = JMJD2A Tudor domain (human) inhibition; O75164; AlphaScreen JMJD2A-Tudor / H3K4me3 peptide binding; Potency, µM (top dose mostly 114 µM), usual class: inhibitors; 4.4% of 390,000 active; AID 504339; note: nearly all actives have a fitted effect of over 50% in size
# HP1b binding inh = blocks HP1-beta chromodomain binding to methylated histone tails; P83916; AlphaScreen HP1-beta / biotin-H3K9me3 peptide binding; Potency, µM (titrated, usually from 114 µM), usual class: inhibitors; 0.56% of 390,000 active; AID 540317; note: nearly all actives have a fitted effect of over 70% in size
# Target sequence (P83916 whole entry, looked up): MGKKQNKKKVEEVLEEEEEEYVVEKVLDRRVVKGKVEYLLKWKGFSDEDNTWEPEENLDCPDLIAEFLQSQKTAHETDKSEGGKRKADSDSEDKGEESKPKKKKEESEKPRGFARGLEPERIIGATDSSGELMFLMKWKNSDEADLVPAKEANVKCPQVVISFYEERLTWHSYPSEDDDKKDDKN
#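 HP1-beta protein (50 nM final) preincubated 30 min at room temperature with biotinylated H3(1-18)K9me3 peptide (50 nM) in PBS pH 7.4, 0.01% Tween-20, then compound added for 30 min. AlphaScreen streptavidin donor/nickel chelate acceptor beads (10 ug/mL final), 30 min dark, luminescence read.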
# G9a inh = inhibitors of human histone lysine methyltransferase G9a | G9a H3K9 monomethylation, AlphaScreen, 2 h | Potency, µM (highest dose often 102 µM), hits mostly inhibitors | 8.8% of 350,000 active | AID 504332; note: nearly all actives have a fitted effect of over 75% in size
# Target sequence (Q96KQ7 913-1193 limits assumed): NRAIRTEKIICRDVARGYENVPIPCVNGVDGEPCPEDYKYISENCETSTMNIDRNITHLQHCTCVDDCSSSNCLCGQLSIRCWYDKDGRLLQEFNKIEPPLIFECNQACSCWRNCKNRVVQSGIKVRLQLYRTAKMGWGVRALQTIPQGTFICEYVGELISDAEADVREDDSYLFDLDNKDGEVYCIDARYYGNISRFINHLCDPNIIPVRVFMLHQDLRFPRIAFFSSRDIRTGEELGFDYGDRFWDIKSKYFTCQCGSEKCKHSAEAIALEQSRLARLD
#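 Signal arises when biotinylated H3K9 peptide, once monomethylated, bridges streptavidin donor and antibody-captured acceptor beads. Enzyme at 20 nM was preincubated 15 min with test compounds; peptide 500 nM and SAM 20 uM then reacted for 2 h.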
# BAZ2B block = BAZ2B (human) inhibition; AID 504333; 4.4% of 360,000 active; AlphaScreen BAZ2B-H3K14Ac peptide displacement; Q9UIF8; Potency, µM (series often up to 114 µM), most hits filed as inhibitors; note: nearly all actives have a fitted effect of over 60% in size
#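 BAZ2B 50 nM plus b-H3(5-23)K14Ac 50 nM, PBS pH 7.4/0.01% Tween-20, 30 min RT; compound added (max 110 uM), 30 min RT; streptavidin donor/Ni-chelate acceptor beads 10 ug/mL final, 20 min dark; AlphaScreen read.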
# Sfp inh = inhibitors of Bacillus subtilis Sfp phosphopantetheinyl transferase. Q9F4F7. 3.5% of 310,000 active. Biochemical Sfp PPTase activity, qHTS. AID 1490. Potency, µM, actives largely listed as inhibitors;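 note: the enzyme is Sfp with the accession as filed and its product quenches rhodamine fluorescence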
#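 Compounds were incubated with enzyme (final 15 nM) for 15 min at room temperature before substrate addition started the reaction. Fluorescence at 525 nm excitation, 598 nm emission was recorded immediately and after 30 minutes.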
# Numbers stand for hits; n = inactive; u = inconclusive; x = no result shown; ! = repeats disagree; [ ] = remark or other dose. Calls come from the whole dose curve; as a rule, active = well fitted curve in the direction sought with a large enough effect; inconclusive = small, poorly fitted or top-dose-only effect, or another doubt; inactive = no such curve, though single readings can be large; an effect the other way counts as inactive or inconclusive.
SMILES,JMJD2A Tudor,HP1b binding inh,G9a inh,BAZ2B block,Sfp inh
Cc1ccc(Nc2nc(C#N)nc(NC3CCCC3)n2)cc1,n,x,x,x,x
Cc1cccc(-c2nc(=S)c3c(n2Cc2ccco2)CCCC3)c1,n,n,u,n,20µM
O=C(Cn1c(=O)nc(-c2ccccc2)c2ccccc21)Nc1ccc(Cl)cc1F,n,n,n,n,x
COC(=O)N1CCC2(CC1)CN(C(=O)Nc1cccc(C#N)c1)C2,x,x,n[12.7 µM],x,n
CCCC(=O)Nc1ccc(NC(=O)c2ccccn2)cn1,3.2µM,n,u,n,n
C[C@H]1[C@@H](OC(=O)CCC(=O)O)OC2OC3(C)CC[C@H]4[C@H](C)CC[C@@H]1[C@@]24OO3 (some centres undefined),x,x,n[12.7 µM],x,n
C[C@H](NC(=O)OC(C)(C)C)c1nnc(SCc2c(F)cccc2Cl)o1,n,n,n,89µM,x
CS(=O)(=O)c1ccccc1C(=O)N(CCC1=CCCCC1)c1c(N)n(Cc2ccccc2)c(=O)[nH]c1=O,n,n,n[0.501 µM],n,x
O=C(COC(=O)c1ccco1)Nc1ccc(N2CCOCC2)cc1,n,n,22µM,n,x
CCc1ccccc1NC(=O)c1cccc(NC(=O)/C=C/c2ccco2)c1,n,n,u,n,20µM
CCc1nc2c(sc3nc4c(cc32)COC(C)(C)C4)c(=O)n1Cc1ccccc1,n,n,u,n,n
COC(=O)/C(=N/Nc1ccccc1C)Sc1nnc(C(O)c2ccccc2)n1-c1ccccc1 (centres undefined),n,n,16µM,n,u
CCOC(=O)c1[nH]c2ccc(C)cc2c1N=CN(CC)CC,n,n,n,n,n
O=C(Nc1nc(=S)ss1)c1ccc(Cl)cc1Cl,n,u,u,n,12.6µM
CN(C)c1ccc(CNC(=O)C2CCN(S(=O)(=O)c3ccc4c(c3)CCCC(=O)N4)CC2)cc1,u,n,44.7µM,u,n
CCOc1ccc(Cn2c(CNS(=O)(=O)c3ccc([N+](=O)[O-])cc3)nc3cccnc32)cc1,n,n,n,n,x
N#Cc1ccccc1Cn1c(SCC(=O)Nc2ccc(F)cc2)nc2ccccc21,n,n,n,n,x
COCCCN=C1NN=C(c2cc(C)n(Cc3ccco3)c2C)CS1,u,n,u,u,u
O=c1ccc2cc(S(=O)(=O)Nc3ccc(F)c(Cl)c3)ccc2[nH]1,n,n,n,n,x
Nc1sccc1C(=O)c1ccc(Cl)cc1,n,n,u,u,u
Cc1c(C(=O)Oc2ccc(-c3cnc4ccccc4n3)cc2)cccc1[N+](=O)[O-],n,n,20µM,n,50.1µM
CC(C)Cc1cc(C(=O)N(C)C2CCCN(Cc3ccccc3F)C2)n(C)n1 (centres undefined),n,n,89.1µM,n,n
O=C(Nc1ccc(Cl)cc1F)c1cc(S(=O)(=O)NC2CCCCCC2)ccc1F,n,n,n,n,x
CN(C(=O)COC(=O)CCc1c[nH]c2ccccc12)C(c1ccccc1)c1ccccc1,u,n,12.6µM,u,n
O=c1cc(N=Nc2ccc(Cl)cc2)[nH]c(=O)[nH]1,n,n,45µM,n,n
SMILES,JMJD2A Tudor,HP1b binding inh,G9a inh,BAZ2B block,Sfp inh
O=C1N=C(N2CCCC2C(=O)O)S/C1=C\c1ccco1 (centres undefined),u,u,25.1µM,79.4µM,n
NC(C(=O)O)C(c1ccccc1)C(F)F (centres undefined),50.1µM,n,11.2µM,n,u
COc1ccc(C(=O)NC(=S)Nc2ccc(Cl)c(C(=O)O)c2)cc1,n,u,50µM,n,n
CC1=C(/C=C/C(C)=C\C=C\C(C)=C\C(=O)O)C(C)(C)CCC1,x,x,22.4µM!,x,n
COc1ccc(CNC(=O)C2CCCCN2S(=O)(=O)c2ccc(F)cc2)cc1 (centres undefined),n,n,n,n,x
CCOc1cc(/C=N/N=C2/NC(=O)C(CC(=O)O)S2)ccc1OCc1ccccc1Cl (centres undefined),u,n,u,50µM,n
Cn1ccc2cc(-c3ccc4ncnc(NCc5cccc(F)c5)c4c3)ccc21,x,x,n[12.7 µM],n,x
COc1ccc(-n2ncc3c(NCCCOC(C)C)ncnc32)cc1,n,n,n,n,x
O=C(CN1CCN(CC(=O)Nc2ccc3c(c2)OC2(CCCCC2)O3)CC1)Nc1cccc(F)c1,u,n,x,x,x
CCCCC1=CC2=CC(=O)C(C)(OC(=O)C3CCCC3)C(=O)C2=CO1 (centres undefined),79µM,u,u,50µM,71µM!
CCCCn1c(=O)[nH]c(=O)c2c1nc(-c1ccc(-c3ccccc3Br)o1)n2CC,n,n,10µM,n,14.1µM
O=C(Nc1ccc(Cl)c(Cl)c1)C1C2C=CC3(O2)C1C(=O)N(CCN1CCCCC1)C3C(=O)NC1CCCCC1 (centres undefined),n,n,44.7µM,n,n
COc1ccccc1N/N=C/c1ccc2c(c1)OCO2,u,n,7.08µM,u,n
NC(=S)n1[nH]c(-c2ccc([N+](=O)[O-])cc2)c(N=Nc2ccc(O)cc2)c1=O,u,u,56.2µM,50.1µM,n
Cc1cccc(CC2C(=O)Nc3ccccc32)c1 (centres undefined),n,n,n,u,x
CCOc1ccc(CNc2cccc(SC)c2)cc1,3.16µM,44.7µM,28.2µM,39.8µM,n
Cc1ccc2c(c1)C(=O)C(=O)N2Cc1ccc(OC(C)C)cc1,n,u,u,u,x
COc1cccc(/C(C#N)=C/c2c(-c3ccc(Cl)cc3)nc3c(C)cccn23)c1,u,u,10µM,u,n
O=C(NNC(=S)NC(=O)c1cccc([N+](=O)[O-])c1)c1ccc(O)cc1,n,n,20µM,n,u
S=C(c1ccc(-c2ccc(Cl)cc2Cl)o1)N1CCCCC1,u,n,u,22µM,56µM
CC(C)NC(=O)C1CCN(Cc2cccc(Oc3ccccc3)c2)CC1,22µM,u,x,u,n
COc1ccccc1N1CCN(CCCCN2C(=O)c3ccccc3C2=O)CC1,n,n,n[12.7 µM],x,n
Cc1nc2sc(C(c3ccco3)N3CCN(c4ccc(F)cc4)CC3)c(O)n2n1 (centres undefined),n,n,x,u,45µM
O=C(CN1C(=O)NC2(CCCC2)C1=O)Nc1nc2c(F)cc(F)cc2s1,n,n,n[2.33 µM],n,x
CN(C)CCCN(C(=O)COc1ccc(Cl)cc1)c1nc2cc3c(cc2s1)OCCO3,u,n,50.1µM,n,x
O=C(OCCN1CCCCC1)c1ccccc1F,n,n,n[12.7 µM],n,n
C#CCOCCOCCOCCNc1nc(N2CCN(C(=O)[C@H](CCCCN)n3cc(C(N)CO)nn3)CC2)nc(N2CCN(C(=O)[C@H](CCC(=O)O)n3cc(C(N)CC(C)C)nn3)CC2)n1 (some centres undefined),x,x,u,20µM,u
CC(C)(C)NCCOCCOc1ccccc1-c1ccccc1,1.8µM,22µM,3.5µM,22µM,n
